# Experimental data: PubChem BioAssay AID1159580 (chemical genetic matrix, 2015)
# “And” between values parts separate entries of the source, which are not always exact repeats. Equal values may be shown once. Among all 5,500 compounds or so, about 2,000 (36%) were called active. Inconclusive results (about 18%) are left out. Some of the results follow. Unmarked numbers belong to inactive results. Rule as the data show it: active = normalized growth mostly below about 0.91 (no sharp cut-off); inconclusive = no clear call, values can overlap the other calls; inactive = mostly above about 0.92.
# Experiment: chemical genetic growth profiling, strain panel (AID 1159580);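 also: tested at 20 µM; growth read once vehicle control cultures reached saturation at 30 °C; 1 = growth at the plate median or of vehicle wells; lower values mean less growth of the strain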
# Conditions: S. cerevisiae deletion strains, growth OD
smiles,measurement,setting,value
C[C@]12CCC(=O)C=C1C=CC1C2CC[C@@]2(C)C1CC[C@@]21CCC(=O)O1 (stereo partly specified),normalized growth,"locus YAL013W, strain DEP1, hits give low values",0.956
same,normalized growth,"locus YAL021C, strain ccr4, hits give low values",0.971
same,normalized growth,"locus YAL026C, strain drs2, hits give low values",0.97
same,normalized growth,"locus YAL030W, strain snc1, hits give low values",0.974
same,normalized growth,"locus YBL061C, strain skt5, hits give low values",0.977
same,normalized growth,"locus YBR009C, strain hhf1, hits give low values",0.962
same,normalized growth,"locus YBR021W, strain FUR4, hits give low values",1
same,normalized growth,"locus YBR023C, strain chs3, hits give low values",0.979
same,normalized growth,"locus YBR171W, strain sec66, hits give low values",0.966
same,normalized growth,"locus YBR229C, strain ROT2, hits give low values",0.979
same,normalized growth,"locus YBR231C, strain swc5, hits give low values",0.989
same,normalized growth,"locus YBR279W, strain paf1, hits give low values",0.983
same,normalized growth,"locus YCL011C, strain gbp2, hits give low values",0.968
same,normalized growth,"locus YCL016C, strain dcc1, hits give low values",0.976
same,normalized growth,"locus YCL029C, strain bik1, hits give low values",0.949
same,normalized growth,"locus YCL061C, strain MRC1, hits give low values",0.954
same,normalized growth,"locus YCL069W, strain vba3, hits give low values",0.974
same,normalized growth,"locus YCR088W, strain abp1, hits give low values",0.974
same,normalized growth,"locus YDL005C, strain med2, hits give low values",0.98
same,normalized growth,"locus YDL035C, strain GPR1, hits give low values",0.962
same,normalized growth,"locus YDL040C, strain nat1, hits give low values",0.977
same,normalized growth,"locus YDL074C, strain BRE1, hits give low values",0.872
same,normalized growth,"locus YDL101C, strain DUN1, hits give low values",0.877 (active)
same,normalized growth,"locus YDL185W, strain tfp1, hits give low values",0.967
same,normalized growth,"locus YDL192W, strain arf1, hits give low values",0.866 (active)
same,normalized growth,"locus YDR001C, strain nth1, hits give low values",0.952
same,normalized growth,"locus YDR069C, strain doa4, hits give low values",0.984
same,normalized growth,"locus YDR101C, strain arx1, hits give low values",0.955
same,normalized growth,"locus YDR137W, strain rgp1, hits give low values",0.75 (active)
same,normalized growth,"locus YDR150W, strain NUM1, hits give low values",0.985
same,normalized growth,"locus YDR159W, strain sac3, hits give low values",0.901
same,normalized growth,"locus YDR162C, strain NBP2, hits give low values",0.584 (active)
same,normalized growth,"locus YDR195W, strain ref2",1.12
same,normalized growth,"locus YDR297W, strain sur2, hits give low values",0.981
same,normalized growth,"locus YDR318W, strain mcm21, hits give low values",0.956
same,normalized growth,"locus YDR334W, strain swr1, hits give low values",0.977
same,normalized growth,"locus YDR335W, strain msn5, hits give low values",0.976
same,normalized growth,"locus YDR388W, hits give low values",0.969
same,normalized growth,"locus YDR392W, strain spt3, hits give low values",0.662 (active)
same,normalized growth,"locus YDR502C, strain sam2, hits give low values",0.914 (active)
same,normalized growth,"locus YEL003W, strain gim4, hits give low values",0.962
same,normalized growth,"locus YEL037C, strain rad23, hits give low values",0.971
same,normalized growth,"locus YEL061C, strain CIN8 (second series), hits give low values",0.967
same,normalized growth,"locus YEL061C, strain CIN8, hits give low values",0.978
same,normalized growth,"locus YER015W, strain faa2, hits give low values",0.979
same,normalized growth,"locus YER016W, strain bim1, hits give low values",0.975
same,normalized growth,"locus YER110C, hits give low values",0.965
same,normalized growth,"locus YER111C, strain swi4, hits give low values",0.962
same,normalized growth,"locus YER155C, strain BEM2 (second series), hits give low values",0.988
same,normalized growth,"locus YER155C, strain BEM2, hits give low values",0.996
same,normalized growth,"locus YER167W, strain BCK2, hits give low values",0.956
same,normalized growth,"locus YFR010W, strain ubp6, hits give low values",0.986
same,normalized growth,"locus YGL078C, strain dbp3, hits give low values",0.985
same,normalized growth,"locus YGL086W, strain mad1, hits give low values",0.917 (active)
same,normalized growth,"locus YGL167C, strain pmr1, hits give low values",0.968
same,normalized growth,"locus YGL173C, strain kem1, hits give low values",0.953
same,normalized growth,"locus YGL227W, strain vid30, hits give low values",0.988
same,normalized growth,"locus YGL240W, strain doc1, hits give low values",0.992
same,normalized growth,"locus YGL248W, strain PDE1, hits give low values",0.919
same,normalized growth,"locus YGL253W, strain hxk2, hits give low values",0.947
same,normalized growth,"locus YGR135W, strain pre9, hits give low values",0.936
same,normalized growth,"locus YGR252W, strain gcn5, hits give low values",0.969
same,normalized growth,"locus YHR013C, strain ard1, hits give low values",0.901
same,normalized growth,"locus YHR027C, strain rpn1, hits give low values",0.982
same,normalized growth,"locus YHR030C, strain SLT2, hits give low values",0.948 and 0.967
same,normalized growth,"locus YHR079C, strain IRE1 (second series), hits give low values",0.971
same,normalized growth,"locus YHR079C, strain IRE1, hits give low values",0.98
same,normalized growth,"locus YHR094C, strain hxt1, hits give low values",0.974
same,normalized growth,"locus YHR129C, strain ARP1, hits give low values",0.939
same,normalized growth,"locus YHR142W, strain chs7, hits give low values",0.922
same,normalized growth,"locus YHR200W, strain rpn10, hits give low values",0.984
same,normalized growth,"locus YIL066C, strain RNR3, hits give low values",0.95
same,normalized growth,"locus YIL073C, strain SPO22, hits give low values",0.948
same,normalized growth,"locus YIL125W, strain kgd1, hits give low values",0.979
same,normalized growth,"locus YIR030C, strain dcg1, hits give low values",0.979
same,normalized growth,"locus YJL092W, strain hpr5, hits give low values",0.963
same,normalized growth,"locus YJL095W, strain BCK1 (second series), hits give low values",0.984
same,normalized growth,"locus YJL095W, strain BCK1, hits give low values",0.807 and 0.975
same,normalized growth,"locus YJL115W, strain asf1, hits give low values",0.971
same,normalized growth,"locus YJL129C, strain trk1, hits give low values",0.95
same,normalized growth,"locus YJL134W, strain LCB3, hits give low values",0.982
same,normalized growth,"locus YJL154C, strain vps35, hits give low values",0.979
same,normalized growth,"locus YJL164C, strain tpk1, hits give low values",0.946
same,normalized growth,"locus YJL166W, strain qcr8, hits give low values",0.993
same,normalized growth,"locus YJL168C, strain set2, hits give low values",0.969
same,normalized growth,"locus YJL187C, strain SWE1 (second series), hits give low values",0.931
same,normalized growth,"locus YJL187C, strain SWE1, hits give low values",0.973
same,normalized growth,"locus YJR043C, strain POL32, hits give low values",1.06
same,normalized growth,"locus YJR066W, strain TOR1, hits give low values",0.951
same,normalized growth,"locus YKL009W, strain mrt4, hits give low values",0.948
same,normalized growth,"locus YKL068W, hits give low values",0.966
same,normalized growth,"locus YKL085W, strain MDH1 (second series), hits give low values",0.971
same,normalized growth,"locus YKL085W, strain MDH1, hits give low values",0.971
same,normalized growth,"locus YKL160W, strain elf1, hits give low values",0.982
same,normalized growth,"locus YKR001C, strain vps1, hits give low values",0.788 (active)
same,normalized growth,"locus YKR026C, strain gcn3, hits give low values",0.98
same,normalized growth,"locus YKR091W, strain srl3, hits give low values",0.969
same,normalized growth,"locus YLL001W, strain dnm1, hits give low values",0.983
same,normalized growth,"locus YLL026W, hits give low values",0.989
same,normalized growth,"locus YLL041C, strain sdh2, hits give low values",0.983
same,normalized growth,"locus YLR027C, strain aat2, hits give low values",0.994
same,normalized growth,"locus YLR039C, strain RIC1, hits give low values",0.588 (active)
same,normalized growth,"locus YLR058C, strain SHM2, hits give low values",0.959
same,normalized growth,"locus YLR102C, strain apc9, hits give low values",0.973
same,normalized growth,"locus YLR113W, strain HOG1, hits give low values",0.934
same,normalized growth,"locus YLR221C, strain rsa3, hits give low values",0.956
same,normalized growth,"locus YLR258W, strain gsy2, hits give low values",0.964
same,normalized growth,"locus YLR262C, strain YPT6 (second series), hits give low values",0.792 (active)
same,normalized growth,"locus YLR262C, strain YPT6, hits give low values",0.525 (active)
same,normalized growth,"locus YLR268W, strain sec22, hits give low values",0.914
same,normalized growth,"locus YLR320W, strain mms22, hits give low values",0.9
same,normalized growth,"locus YLR330W, strain CHS5, hits give low values",0.938
same,normalized growth,"locus YLR342W, strain FKS1 (second series), hits give low values",0.785 (active)
same,normalized growth,"locus YLR342W, strain FKS1, hits give low values",0.961
same,normalized growth,"locus YLR357W, strain rsc2, hits give low values",1.01
same,normalized growth,"locus YLR370C, strain arc18, hits give low values",0.969
same,normalized growth,"locus YLR371W, strain rom2, hits give low values",0.975
same,normalized growth,"locus YLR384C, strain iki3, hits give low values",0.993
same,normalized growth,"locus YLR418C, strain cdc73, hits give low values",0.702 (active)
same,normalized growth,"locus YML016C, strain PPZ1, hits give low values",0.973
same,normalized growth,"locus YML032C, strain rad52, hits give low values",0.971
same,normalized growth,"locus YML120C, strain ndi1, hits give low values",0.971
same,normalized growth,"locus YML124C, strain tub3, hits give low values",0.986
same,normalized growth,"locus YMR058W, strain fet3, hits give low values",0.964
same,normalized growth,"locus YMR078C, strain ctf18, hits give low values",0.973
same,normalized growth,"locus YMR125W, strain sto1, hits give low values",0.985
same,normalized growth,"locus YMR129W, hits give low values",0.973
same,normalized growth,"locus YMR205C, strain PFK2, hits give low values",0.938
same,normalized growth,"locus YMR223W, strain ubp8, hits give low values",0.941
same,normalized growth,"locus YMR231W, strain pep5, hits give low values",0.99
same,normalized growth,"locus YMR307W, strain GAS1, hits give low values",0.597 (active)
same,normalized growth,"locus YNL067W, strain RPL9B, hits give low values",0.937
same,normalized growth,"locus YNL071W, strain lat1, hits give low values",0.927
same,normalized growth,"locus YNL128W, strain TEP1, hits give low values",0.965
same,normalized growth,"locus YNL153C, strain GIM3, hits give low values",0.953
same,normalized growth,"locus YNL183C, strain NPR1, hits give low values",0.928
same,normalized growth,"locus YNL209W, strain ssb2, hits give low values",0.985
same,normalized growth,"locus YNL233W, strain BNI4, hits give low values",0.923
same,normalized growth,"locus YNL248C, strain rpa49, hits give low values",0.912
same,normalized growth,"locus YNL250W, strain rad50, hits give low values",0.981
same,normalized growth,"locus YNL271C, strain bni1, hits give low values",0.968
same,normalized growth,"locus YNL298W, strain CLA4, hits give low values",0.955
same,normalized growth,"locus YNL307C, strain MCK1, hits give low values",0.831 (active)
same,normalized growth,"locus YNL322C, strain KRE1 (second series), hits give low values",0.991
same,normalized growth,"locus YNL322C, strain KRE1, hits give low values",0.997
same,normalized growth,"locus YNR049C, strain mso1, hits give low values",0.947
same,normalized growth,"locus YNR052C, strain pop2, hits give low values",0.906 (active)
same,normalized growth,"locus YOL012C, strain htz1",0.991
same,normalized growth,"locus YOL147C, strain pex11, hits give low values",0.971
same,normalized growth,"locus YOR001W, strain rrp6, hits give low values",1
same,normalized growth,"locus YOR061W, strain CKA2, hits give low values",0.958
same,normalized growth,"locus YOR069W, strain VPS5, hits give low values",0.975
same,normalized growth,"locus YOR070C, strain gyp1, hits give low values",0.969
same,normalized growth,"locus YOR080W, strain dia2, hits give low values",0.979
same,normalized growth,"locus YOR083W, strain WHI5, hits give low values",0.975
same,normalized growth,"locus YOR106W, strain vam3, hits give low values",0.961
same,normalized growth,"locus YOR136W, strain idh2, hits give low values",0.963
same,normalized growth,"locus YOR144C, strain elg1, hits give low values",0.976
same,normalized growth,"locus YOR184W, strain ser1, hits give low values",0.724 (active)
same,normalized growth,"locus YOR231W, strain MKK1, hits give low values",0.97
same,normalized growth,"locus YOR265W, strain rbl2, hits give low values",0.983
same,normalized growth,"locus YOR270C, strain vph1, hits give low values",0.771 (active)
same,normalized growth,"locus YOR290C, strain snf2, hits give low values",0.947
same,normalized growth,"locus YOR316C, strain cot1, hits give low values",0.968
same,normalized growth,"locus YPL051W, strain arl3, hits give low values",0.969
same,normalized growth,"locus YPL055C, strain LGE1, hits give low values",0.909
same,normalized growth,"locus YPL078C, strain atp4, hits give low values",0.975
same,normalized growth,"locus YPL106C, strain sse1, hits give low values",0.994
same,normalized growth,"locus YPL240C, strain hsp82, hits give low values",0.998
same,normalized growth,"locus YPL241C, strain CIN2, hits give low values",0.991
same,normalized growth,"locus YPL256C, strain CLN2, hits give low values",0.946
same,normalized growth,"locus YPR119W, strain clb2, hits give low values",0.981
same,normalized growth,"locus YPR141C, strain kar3, hits give low values",0.947
same,normalized growth,"locus YPR163C, strain tif3, hits give low values",0.867 (active)
same,normalized growth,"locus YPR167C, strain met16, hits give low values",0.967
same,normalized growth,"strain wtn01, hits give low values",0.902
